# Measurements taken from PubChem BioAssay AID2384 (Southern Research Specialized Biocontainment Screening …, 2010).
# The campaign covered roughly 2,300 compounds. About 1,100 (48%) were called active. How the calls were made is not given here. So high a share suggests a set chosen from earlier hits. Some of the results follow. Results with a measured potency or affinity are listed apart.
# Assay: S. typhi counter-screen signal inhibition – fluorescence, 4 h, counter-screen for PhoP regulon inhibitor project, dose response (AID 2384)
# Settings: S. typhi GFP reporter counter-screen; series mostly up to 150 µM
row,Compound,inhibition
1,Cn1c(=O)c2c(nc(Br)n2CCSc2nc3ccccc3o2)n(C)c1=O,inactive
2,CC1(C)CC(CCNC(=O)c2ccc(-n3cnnn3)cc2)CC(C)(C)N1,inactive
3,COc1ccc(C(=O)Nc2cc3c(cc2OC)CCCC3)cc1Br,inactive
4,Nn1cnnc1SCC(=O)Nc1ccc(C2CCCCC2)cc1,inactive
5,O=C(Nc1ccc2c(c1)nc1n2CCN(Cc2ccccc2)C1)c1cccs1,inactive
6,c1ccc(-c2nc(NC3CC3)nc(-n3ccnc3)n2)cc1,inactive
7,Cc1ccccc1Oc1ccc(Oc2ccccc2C)nn1,inactive
8,CC1CCN(C(=O)C2CCCN(S(C)(=O)=O)C2)CC1 (stereo not drawn),inactive
9,CCN(CC)C(=O)C1CCN(Cc2ccc(Br)cc2)CC1,inactive
10,CN(C)C=NC(=O)c1cc(C(=O)c2ccc(Cl)cc2Cl)c[nH]1,inactive
11,C[N+]1(C)C2CCC1CC(OC(=O)c1ccccc1)C2 (stereo not drawn),inactive
12,COc1ccc(N2C3=C(CC4=C2CC(C)(C)CC4=O)C(=O)CC(C)(C)C3)cc1,inactive
13,COc1ccc(Cl)cc1NC(=O)CN(C)CC(=O)Nc1ccccc1C(F)(F)F,inactive
14,CC1Cc2ccccc2N1C(=O)CN1C(=O)C(=O)N(Cc2ccccc2)C1=O (stereo not drawn),inactive
15,Cc1c(/C=N/NC(=O)c2ccc3c(c2)OCO3)cnn1C,inactive
16,Cc1c(/C=N/NC(=O)c2sc3ccccc3c2Cl)cnn1C,inactive
17,N#CC1=C2N=C(N)c3ccccc3N2C2=C(C(=O)CCC2)C1c1cccc(Cl)c1 (stereo not drawn),inactive
18,CC(C(=O)c1ccc2ccccc2c1)N1CCCCC1 (stereo not drawn),inactive
19,c1ccc2oc(-c3ccc(Nc4nc(N5CCCCC5)nc(N5CCOCC5)n4)cc3)nc2c1,inactive
20,CCOc1ccccc1NC1=NC2CS(=O)(=O)CC2S1 (stereo not drawn),inactive
21,CC(C)c1cc(C(=O)Nc2ccc3c(c2)OCO3)no1,inactive
22,CCOC(=O)c1sc(N)c(C(=O)OC)c1C,inactive
23,S=C1SCN(Cc2cccnc2)CN1Cc1cccnc1,inactive
24,CC(OC(=O)Cc1coc2cc3c(cc12)CCC3)C(=O)NCc1ccc2c(c1)OCO2 (stereo not drawn),inactive
25,Cc1ccc(NC(=O)CN(C)C(=O)Cn2ccsc2=N)cc1,inactive

row,Compound,inhibition
1,O=C(NC(C(=O)c1ccccc1)n1c(=O)cc[nH]c1=S)c1ccccc1 (stereo not drawn),inactive
2,CCSc1nc(C)cc(C)c1S(=O)(=O)c1ccccc1C,inactive
3,CCN(CC)CCSc1nnc2c3ccccc3n(Cc3ccccc3)c2n1,inactive
4,O=C1SC(c2ccccc2)=C/C1=C\N1CCCCC1,inactive
5,Cc1cc(C)n(-c2nc3ccccc3nc2N2CCN(C(=O)c3ccc(F)cc3)CC2)n1,inactive
6,O=C(CCNS(=O)(=O)c1cccc2nonc12)N1CCN(c2cccc(Cl)c2)CC1,inactive
7,Cc1c(C=O)c2ccccn2c1C(=O)c1ccccc1,inactive
8,CCCCC(=O)Nc1ccc2c(c1)C(=O)NC2=O,inactive
9,CCOC(=O)COc1cccc2c(=O)n(CC(=O)N3CCCCC3)ccc12,inactive
10,COc1cccc(-c2cc(C(=O)O)[nH]n2)c1,inactive
11,COc1nc(N(C#N)CC(N)=O)nc(N2CCCC2)n1,inactive
12,COc1ccc(CSCCN)cc1Cl,inactive
13,CCCCOc1ccc(CN=C(N)N)cc1Cl,inactive
14,COC(=O)c1cc(CSC(=N)N)ccc1OCCC(C)C,inactive
15,CCOC(=O)c1c(CSC(=N)N)n(C)c2cc(Br)c(OC(C)=O)cc12,inactive
16,CCOC(=O)c1cccc(NC(=O)c2cccs2)c1,inactive
17,Cn1cnc2cc(NC(=O)c3cccs3)ccc21,inactive
18,CCN(CC)CCNc1nc(-c2ccc(OC)cc2)c(-c2ccc(OC)cc2)s1,inactive
19,COc1ccc(CC(=O)N(Cc2cc3cc(OC)ccc3[nH]c2=O)C(C)C)cc1,inactive
20,CC(=O)c1cccc(NC(=O)CCC2CCCC2)c1,inactive
21,CCC(=O)Nc1nnc(-c2ccco2)o1,inactive
22,Cc1cc(=O)n(CC(C)C)c(O)c1C#N,inactive
23,S=C1NCN(C2CCCCC2)CN1c1ccccc1,inactive
24,CCc1nccc2c1[nH]c1ccccc12,inactive
25,C=CCOc1ccc(-c2n[nH]c(=S)o2)cc1,inactive

row,Compound,inhibition
1,O=C1c2ccccc2C2=Nc3ccccc3SC(c3ccccc3F)C12 (stereo not drawn),inactive
2,COc1ccc(NC2=Nc3ccccc3CC2)cc1,inactive
3,Cc1cccc(NS(=O)(=O)c2ccc3c(c2)OCCO3)c1,inactive
4,c1ccc(CNc2nc(-c3ccccn3)nc3ccccc23)cc1,inactive
5,Cc1ccc(Cn2c(=N)c(C(=O)NCc3ccco3)cc3c(=O)n4ccccc4nc32)cc1,inactive
6,CN(CCO)CC(O)Cn1cnc2c1c(=O)n(C)c(=O)n2C (stereo not drawn) (tested in a mixture with another compound),inactive
7,COc1ccc(N2CCN(C(=O)c3cc4c(s3)-c3ccccc3S(=O)(=O)C4)CC2)cc1,inactive
8,c1ccc(-c2nnc(-c3c[nH]c4ccccc34)nc2-c2ccccc2)cc1,inactive
9,O=c1oc2ccccc2c(O)c1C(c1ccccn1)c1c(O)c2ccccc2oc1=O,inactive
10,CC(C)(C)n1nc2c(c1NC(=O)Cc1cccs1)CSC2,inactive
11,CN(C)CCCN(C(=O)c1cc2cc([N+](=O)[O-])ccc2s1)c1nc2cc3c(cc2s1)OCCO3,inactive
12,CCCCN(C)C(=O)c1ccc(S(=O)(=O)N2CCOCC2)cc1,inactive
13,COC(=O)c1ccc(S(=O)(=O)N2CCC(c3nc4ccccc4o3)CC2)cc1,inactive
14,O=C(NCc1cccnc1)C1c2ccccc2C(=O)N1Cc1ccccc1 (stereo not drawn),inactive
15,CCOC(=O)c1c(C)sc2c1N(C(C)=O)c1cc(Cl)ccc1S2,inactive
16,NC(=O)c1c(NC(=O)CSc2nc(N)cc(=O)[nH]2)sc2c1CCCC2,inactive
17,O=C(CC(=O)NCc1ccccc1)NCc1ccccc1,inactive
18,CCOc1ccc(NC(=O)CN(C)C(=O)c2ccccc2CCc2ccccc2)cc1OCC,inactive
19,CCOCCCNC(=O)CN1CCN(Cc2ccccc2C)C1=O,inactive
20,COC(=O)C1C(=O)C2=C(CC1C)Nc1ccccc1NC2c1ccc(C)s1 (stereo not drawn),inactive
21,CCc1nn(CCCN2CCN(c3cccc(Cl)c3)CC2)c(=O)n1CCOc1ccccc1,inactive
22,Cc1nn(Cc2ccccc2Cl)c2sc(C(=O)Nc3ccccc3N3CCOCC3)cc12,inactive
23,CN1C(=O)C2(Nc3ccccc3-c3nc4ccccc4n32)c2ccccc21 (stereo not drawn),inactive
